From PubChem BioAssay (NCI)
Compounds without any hit were thinned out: in the full panel of roughly 83,000, 20% have a hit.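 Treatment: one concentration, 48 hours, 96-well format. Scoring: percent growth, with anything below 10 considered active.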 Values without a mark were called inactive. Activity calls are given as the source filed them.

tested on: MOLT-4 leukemia; experiment: NCI-60 one-dose screen, 48 h (100 = growth as untreated, 0 = no growth, -100 = all killed); details: 10 µM unless noted
Experimental: Growth inhibition of the MOLT-4 human tumor cell line is measured as a screen for anti-cancer activity. Cells are grown in 96 well plates and exposed to the test compound for 48 hours. Compounds are tested at a single concentration, which is 10^-5 M for most compounds. The reported endpoint is percent growth (GI% or GIPRCNT), where numbers from 0 - 100% represent growth inhibition, and numbers from -100% - 0 represent cell death. For example, a value of 40 represents 60% growth inhibition. A value of 0 means no net growth occurred over the course of the experiment. A value of -40 indicates 40% of cells at the beginning of the experiment died by the end of the experiment. A value of -100 means all cells are dead at the end of the experiment.
NCI-60 Human Tumor Cell Lines Screen was performed using the standard one-dose NCI protocol, which is described in more detail at https://dtp.cancer.gov/discovery_development/nci-60/default.htm.
Compounds with GIPRCNT values below 10 were considered active. Activity score was based on GIPRCNT using the following formula: […]
Score is 0 for GIPRCNT values of 100 or above, 50 for GIPRCNT values of 0, and 100 for GIPRCNT values of -100.

| SMILES | growth |
| --- | --- |
| Cc1[nH]c(-c2nc3ccccc3[nH]2)c(C)c1C(=O)N1CCOCC1 | 105% |
| CCN(CC)CC(O)CNc1c2ccc(Cl)cc2nc2ccc(OC)cc12 (stereo not given) | 4.43% (active) |
| CCCCOc1nc2ccc(Cl)cc2cc1/C=C/C(=O)/C=C1/CC(c2cc3cc(Cl)ccc3nc2OCCCC)Nc2ccccc2N1 (stereo not given) | 100% |
| O=c1[nH]c(NCc2nnnn2-c2ccc(Br)cc2)nc2sc3c(c12)CCCC3 | 76.9% |
| COc1cc(NC(=O)c2cc(O)c(CC=C(C)C)c(O)c2)cc2c1O[C@]1(C)CC[C@@H](O)C(C)(C)[C@H]1C2 | -8.24% (active) |
| COC1(CC[C@@H](C)COC2OC(CO)C(O)C(O)C2O)O[C@H]2C[C@H]3[C@@H]4CC=C5C[C@@H](OC6OC(CO)C(OC7OC(C)C(O)C(O)C7O)C(O)C6OC6OC(C)C(O)C(O)C6O)CC[C@]5(C)[C@H]4CC[C@]3(C)[C@H]2[C@@H]1C (stereo not given in full) | -99.1% (active) |
| COC(=O)Nc1nc2ccc(C(=O)C3CC3)cc2[nH]1 | -16% (active) |
| CCCCCCNCc1cc(C(C)(C)C)cc(CNCCCCCC)c1O | -14.8% (active) |
| CCCc1cc(=O)oc2c3c(c4c(c12)OC(C)(C)C=C4)O[C@@H](C)[C@H](C)C3=O | 69.1% |
| O=C1CSC(c2ccccc2O)N1c1nnc(Cn2cnnc2)o1 (stereo not given) | 61.5% |
| CC(C)(C)c1ccc(C(=O)Nc2sc3c(c2C(N)=O)CCC(=O)C3)cc1 | 4.19% (active) |
| C[C@H]1[C@H]2C3=CC[C@@H]4[C@@]5(C)C/C(=C/c6ccncc6)C(=O)C(C)(C)[C@@H]5CC[C@@]4(C)[C@]3(C)CC[C@@]2(C(=O)N2CCN(C)CC2)CC[C@@H]1C | 52.1% |
| Oc1[nH]c2ccccc2c1/C=c1/cc2c(c(-c3ccc(F)cc3)n1)=Nc1ccccc1-2 | -15.6% (active) |
| CCOC(=O)c1sc2ccc(NCc3nc[nH]c3C)cc2c1NC(=O)c1cc(OC)c(OC)c(OC)c1 | 88.2% |
| CCOC(=O)c1c(C)nc2c(c1N)/C(=C/c1ccc(OC)cc1)C(=O)N2Cc1ccc(F)cc1 | 1.64% (active) |
| CCOC(=O)C(=CNc1ccccc1[N+](=O)[O-])C(=O)OCC | 96.1% |
| CS(=O)(=O)c1ccc(-c2nc3cc(Cl)ccc3n2CC(=O)N/N=C/c2ccc(Cl)cc2)cc1 | 12.6% |
| Cc1[nH]c(-c2nc3ccccc3[nH]2)c(C)c1C(=O)NNc1ccc(Cl)cc1 | 81.6% |
| CCC(C)NCc1ccccc1 (stereo not given) | 93.5% |
| C=C1C(=O)O[C@H]2[C@H]1CC/C(COC(=O)NCc1ccc(Cn3c(=O)sn(CCCCl)c3=O)cc1)=C\CC[C@@]1(C)O[C@@H]21 | -31.7% (active) |

| SMILES | growth |
| --- | --- |
| Clc1ccc(/C=C/c2nc(Nc3ccc(Cl)cc3)c3ccccc3n2)cc1 | 98.2% |
| COc1ccc(/C=C2\COc3ccc(O)c(O)c3C2=O)c(OC)c1 | 7.29% (active) |
| N#Cc1c(-c2ccc(C(F)(F)F)cc2)cc(N2CC(O)C2)n2c1nc1ccccc12 | 103% |
| N#Cc1c(N)nc2c(nnn2-c2cccc(Br)c2)c1N | 83.3% |
| CCCCCCCSc1ccc(C(=O)O)cc1 | 106% |
| COc1ccc(N(C)c2nc(Cl)nc3cnn(C)c23)cc1 | 14.9% |
| C#C[C@]1(O)CC[C@H]2[C@@H]3CC=C4c5sc(N=C(N)N)nc5CC[C@]4(C)[C@H]3CC[C@@]21C | -8.43% (active) |
| O=[N+]([O-])c1ccccc1C(O)Cc1ccc2ccccc2n1 (stereo not given) | -6.33% (active) |
| CCc1cc(Cc2cc(CC)cc(C(C)(C)C)c2O)c(O)c(C(C)(C)C)c1 | 14.4% |
| N#Cc1cnn2c(-c3ccc(Cl)cc3)nc(NCCc3ccccc3)nc12 | 74.2% |
| COc1cc2c(cc1OC)-c1ccc3cc4c(cc3c1N(CCCN(C)C)C2)OCO4 | 8.66% (active) |
| CC(=O)NCC(=O)Nc1ccc(-c2nnc3ccccn23)nc1.CC(=O)NCC(=O)Nc1ccc(-c2nnc3ccccn23)nc1.[Pt+2] | 96.9% |
| O=C(NCCOCCOCCOCCNC(=O)c1cc2c(o1)C(=O)c1ccccc1C2=O)NC12CC3CC(CC(C3)C1)C2 | 12.1% |
| CCOC(=O)c1ccc(NC(=O)CCCN(CC)CC)cc1 | 95.7% |
| CC(C)c1ccc(C(=O)OC(=O)c2ccc(C(C)C)cc2)cc1 | 66.2% |
| COc1cc2c(O)n(CCCn3ccnc3)c3c4cnc5cccc(c(=O)c3c2cc1OC)c54 | 4.13% (active) |
| CN1CCN(c2ccc3nc(/N=C/c4ccc5sc(-c6ccc([N+](=O)[O-])cc6)nc5c4)sc3c2)CC1 | 108% |
| COc1cc2ccccc2cc1C(=O)NC(=S)Nc1ccc(-c2nc3ccccc3[nH]2)cc1 | 91.1% |
| O=C1/C(=C/c2ccc([N+](=O)[O-])cc2)COc2ccc(O)c(O)c21 | -1.02% (active) |
| O=C1CCC(N2C(=O)c3cccc(NCCCC4CCN(CCNC(=O)c5cc6c(o5)C(=O)c5ccccc5C6=O)CC4)c3C2=O)C(=O)N1 (stereo not given) | 21.8% |
